High-throughput results from PubChem.
Rows were chosen to be rich in hits. Some 12% of all compounds tested hit in one or more screens of this group.
TDP1 inh – inhibitors of human tyrosyl-DNA phosphodiesterase TDP1 | 350,000 compounds, 0.28% hits | Potency, µM (doses to about 130 µM), most hits filed as inhibitors | recombinant TDP1, AlphaScreen DNA substrate cleavage | Q9NUW8; further: nearly all actives have a fitted effect of over 40% in size
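Signal: AlphaScreen proximity between streptavidin donor and anti-FITC acceptor beads on intact substrate. Reaction: Tdp1 1 nM, substrate 15 nM final, 5 min RT after 15 min compound preincubation.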
BAZ2B inh – BAZ2B (human) inhibition; Q9UIF8; Potency, µM (doses to about 114 µM), actives largely listed as inhibitors; AID 504333; AlphaScreen BAZ2B-H3K14Ac peptide displacement; 360,000 compounds, 4.4% hits; further: nearly all actives have a fitted effect of over 60% in size
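Multi-concentration screen (max 110 uM) measuring displacement of acetylated histone H3 peptide from BAZ2B by AlphaScreen, using 50 nM protein, 50 nM peptide and 10 ug/mL streptavidin donor plus Ni-chelate acceptor beads.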
G9a inh – inhibitors of human histone lysine methyltransferase G9a; G9a H3K9 monomethylation, AlphaScreen, 2 h; Potency, µM (titrated, usually from 102 µM), usual class: inhibitors; 350,000 compounds, 8.8% hits; further: nearly all actives have a fitted effect of over 75% in size
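Signal arises when biotinylated H3K9 peptide, once monomethylated, bridges streptavidin donor and antibody-captured acceptor beads. Enzyme at 20 nM was preincubated 15 min with test compounds; peptide 500 nM and SAM 20 uM then reacted for 2 h.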
HP1b binding inh – HP1-beta chromodomain-methylated histone interaction inhibition; P83916; AlphaScreen HP1-beta / biotin-H3K9me3 peptide binding; Potency, µM (titrated, usually from 114 µM), actives largely listed as inhibitors; 390,000 compounds, 0.56% hits; further: nearly all actives have a fitted effect of over 70% in size
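Compound inhibition of the preformed complex between 50 nM HP1-beta and 50 nM biotinylated H3K9me3 peptide was read by AlphaScreen. Buffer was PBS pH 7.4 with 0.01% Tween-20. Incubations ran 30 min at room temperature, with 10 ug/mL donor/acceptor beads.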
JMJD2A Tudor – blocks the human JMJD2A Tudor domain | O75164 | AlphaScreen JMJD2A-Tudor / H3K4me3 peptide binding | Potency, µM (doses to about 114 µM), actives largely listed as inhibitors | 390,000 compounds, 4.4% hits; further: nearly all actives have a fitted effect of over 50% in size
Sfp inh – blocks B. subtilis Sfp PPTase activity | Q9F4F7 | Biochemical Sfp PPTase activity, qHTS | Potency, µM, usual class: inhibitors | 310,000 compounds, 3.5% hits | AID 1490;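 further: the enzyme is Sfp with the accession as filed and its product quenches rhodamine fluorescence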
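Reaction rates are the 30-min fluorescence difference (ex 525, em 598 nm) in wells containing 15 nM Sfp, 5 uM rhodamine-CoA and 12.5 uM BHQ-2-YbbR at pH 7.6 with 10 mM MgCl2.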
Of the large screens only hits and unclear results are named; the others gave an inactive call. The call rests on the fitted dose curve; in most records, active means well fitted curve in the direction sought with a large enough effect; inconclusive means small, poorly fitted or top-dose-only effect, or another doubt; inactive means no such curve, though single readings can be large; an effect the other way counts as inactive or inconclusive.

CN1/C(=C\C=C2/SC(=S)NC2=O)C(C)(C)c2ccccc21	BAZ2B inh 7.9µM, G9a inh 7.9µM, HP1b binding inh inconclusive, JMJD2A Tudor inconclusive, Sfp inh inconclusive
O=C1c2ccccc2C(Nc2cccc(C(F)(F)F)c2)N1Cc1ccco1 (centres undefined)	G9a inh 71µM, JMJD2A Tudor inconclusive, Sfp inh 40µM
O=C(CSc1n[nH]c(-c2ccccc2)n1)N1CCOCC1	BAZ2B inh inconclusive
O=C(NCCCCc1ccccc1)Nc1ccc(F)cc1F	none (no result: G9a inh)
CCN(CC)S(=O)(=O)c1ccc(N2CCOCC2)c(NC(=O)CN2C(=O)NC(C)(c3ccccc3)C2=O)c1 (centres undefined)	G9a inh 15.8µM (no result: TDP1 inh, Sfp inh)
COCCn1c(SCC(=O)c2ccccc2)nc2ccccc2c1=O	none
O=S(=O)(Nc1nc2ccccc2nc1Nc1ccc2c(c1)OCCO2)c1cccs1	BAZ2B inh 50µM, G9a inh inconclusive, JMJD2A Tudor inconclusive
CCOC(=O)c1cc(-c2ccc(C)cc2)n(CCC(=O)NCc2ccccc2)c1C	none (no result: Sfp inh)
CN1CCN(S(=O)(=O)c2ccc(NN)nc2)CC1	G9a inh inconclusive (no result: Sfp inh)
COC(=O)C1=C(C)OC(N)=C(C#N)C1c1cc2cccc(C)c2nc1Cl (centres undefined)	BAZ2B inh 79µM, G9a inh 22µM (no result: HP1b binding inh, JMJD2A Tudor)
CC(C)c1ccc(NC(=O)COC(=O)[C@H](CCC(N)=O)NC(=O)c2ccc(F)cc2)cc1	none
CC(=O)Nc1ccc(N=Nc2c(C)[nH]n(C(N)=S)c2=O)cc1	G9a inh 45µM, Sfp inh 40µM
CCOc1cc(C(=S)N2CCOCC2)ccc1OS(=O)(=O)c1ccc(C)cc1	G9a inh 35.5µM
C=CC(C)n1c(Br)nc2c1c(=O)[nH]c(=O)n2C (centres undefined)	G9a inh inconclusive
COc1c(C)cc(Br)cc1C(=O)NC(=S)Nc1ccc(Cl)c(C(=O)O)c1	G9a inh 50µM
CC(C)N(C(=O)c1ccccc1-c1ccccc1)C(C)C	none
Cc1nn(-c2ccccc2)c2c1C1(C(=O)N3c4c(cccc41)C(C)CC3(C)C)C(C#N)=C(N)O2 (centres undefined)	BAZ2B inh inconclusive, G9a inh 10µM, JMJD2A Tudor inconclusive
Cc1noc(C)c1C(=O)N1CCC2(CC1)CN(c1cccc(-c3ccccc3)c1)C2	none (no result: TDP1 inh, BAZ2B inh, HP1b binding inh, JMJD2A Tudor)
COc1ccc(CCn2c(NN)nc3c2c(=O)[nH]c(=O)n3C)cc1	Sfp inh 50µM (no result: TDP1 inh, G9a inh)
COc1ccccc1C(=O)NC(=S)Nc1cccc2cc(O)ccc12	JMJD2A Tudor inconclusive (no result: TDP1 inh, BAZ2B inh, G9a inh, Sfp inh)
COc1cc(CNCc2ccccn2)ccc1OCc1ccccc1Cl	BAZ2B inh inconclusive, G9a inh inconclusive, JMJD2A Tudor 45µM
Cc1ccc(C(=O)CSc2nnc3ccc4ccccc4n23)cc1	none (no result: Sfp inh)
O=C(NCC(c1cccs1)N1CCOCC1)c1ccccc1NS(=O)(=O)c1ccc(Br)cc1 (centres undefined)	none
CCn1cc(C(=O)O)c(=O)c2cc(S(=O)(=O)N(C)C)ccc21	G9a inh inconclusive, JMJD2A Tudor 20µM
CC[C@H](NC(C)C)[C@H](O)c1ccc(O)c(O)c1	none (no result: BAZ2B inh, HP1b binding inh, JMJD2A Tudor)
COc1ccc(N2CCN(C(=O)c3ccc(NS(=O)(=O)c4ccc(F)c(F)c4)cc3)CC2)cc1	BAZ2B inh 50µM, G9a inh 56µM, JMJD2A Tudor 89µM
CCN1CCN(CCCNC(=O)Cn2nc(C)n3c(cc4c(OC)cccc43)c2=O)CC1	none (no result: Sfp inh)
CC1(NS(=O)(=O)c2ccc(Cl)s2)CCS(=O)(=O)C1 (centres undefined)	none (no result: BAZ2B inh, G9a inh, Sfp inh)
Cc1nc(SCC(=O)Nc2ccc(C)c(Cl)c2)cc(-c2ccccc2)n1	none (no result: Sfp inh)
O=C(O)CCC(=O)NNc1ncnc2ccccc12	BAZ2B inh inconclusive, Sfp inh 56µM
COc1ccc(Nc2nc(Nc3ccc(OC)cc3OC)nc(N3CCOCC3)n2)c(OC)c1	BAZ2B inh 7.9µM, G9a inh inconclusive, JMJD2A Tudor inconclusive (no result: TDP1 inh, Sfp inh)
O=C(CCN1CCCC1Cc1ccccc1)c1ccc2c(c1)OCCO2 (centres undefined)	BAZ2B inh inconclusive, G9a inh 2.82µM, HP1b binding inh inconclusive, JMJD2A Tudor 89.1µM, Sfp inh 50.1µM
CC(C)C(C(=O)NCC1CCCO1)N(Cc1ccccc1)C(=O)CNS(=O)(=O)c1ccccc1 (centres undefined)	none
S=c1[nH]cc(-c2ccc(Cl)cc2)n1Cc1ccccc1	G9a inh inconclusive
COc1ccc(N2CCN(CC(=O)Nc3ccc(SC(F)F)cc3)CC2)cc1	BAZ2B inh 40µM, G9a inh inconclusive, JMJD2A Tudor inconclusive
COc1ccc(CNCc2c(F)cccc2F)cc1OC	G9a inh 10µM, JMJD2A Tudor 4µM
Cc1ccc(C(=O)N2CCCc3ccccc32)c(F)c1F	none (no result: TDP1 inh)
COc1ccc(C(c2nnnn2Cc2ccc(F)cc2)N2CCN(c3ccccc3)CC2)cc1 (centres undefined)	none
Cn1c(N)c(Sc2ccc([N+](=O)[O-])cc2)c(=O)n(C)c1=O	JMJD2A Tudor inconclusive
Cc1cc(N2CCN(C(c3ccccc3)c3ccccc3)CC2)n2ncnc2n1	JMJD2A Tudor inconclusive, Sfp inh inconclusive
O=C(CCC1CCCN(C(=O)c2cncs2)C1)NCc1ccc(F)c(F)c1 (centres undefined)	HP1b binding inh inconclusive, JMJD2A Tudor 25µM
CC(C)CCC(CCNCc1ccccn1)c1ccc2c(c1)OCO2 (centres undefined)	BAZ2B inh 56.2µM, G9a inh 15.8µM, JMJD2A Tudor 39.8µM (no result: TDP1 inh)
CC(Sc1ncccn1)C(=O)NNC(=O)c1cccc(Cl)c1 (centres undefined)	none (no result: BAZ2B inh, G9a inh, Sfp inh)
CCCCN(C(=O)c1ccc(-c2ccc(Cl)cc2)o1)c1c(N)n(CCCC)c(=O)[nH]c1=O	none (no result: Sfp inh)
C=CCOc1ccc(C2NC(=S)NC3=C2CCc2ccccc23)cc1 (centres undefined)	BAZ2B inh inconclusive, G9a inh 22µM, JMJD2A Tudor inconclusive
Cc1cc(F)ccc1NCc1ccccc1-c1nnc(-c2ccccc2Cl)o1	G9a inh inconclusive (no result: Sfp inh)
CCCCN(C(=O)Cc1ccc2c(c1)OCCO2)c1c(N)n(CC(C)C)c(=O)[nH]c1=O	none (no result: Sfp inh)
Cc1cc(-n2c(C)cc(C(=O)CSc3ncnc4ccccc34)c2C)no1	Sfp inh inconclusive
CC(=O)C1=C(O)C(=O)N(c2ccccn2)C1c1ccc(Cl)cc1 (centres undefined)	none (no result: TDP1 inh)
COc1ccc(Cl)cc1NC(=O)C1CCN(S(=O)(=O)c2ccc3c(c2)CC(C)N3C(C)=O)CC1 (centres undefined)	none (no result: Sfp inh)
CCN(CC)CCCC1(CN)OCCc2ccccc21 (centres undefined)	G9a inh 25µM
CC[n+]1c(/C=C2/C=C(C)CC(C)(C)C2)sc2ccc(OC)cc21	BAZ2B inh 56µM, HP1b binding inh 20µM, JMJD2A Tudor 50µM, Sfp inh 14µM
COc1cc(CN2CCNC(=O)C2CC(=O)NCCC2=CCCCC2)cc(OC)c1 (centres undefined)	G9a inh 50.1µM
COc1cccc2cc(-c3nnc(Nc4c(F)cccc4F)s3)c(=O)oc12	none (no result: Sfp inh)
CCOC(=O)C1=NNC(C(=O)c2ccccc2)C1c1ccc(Cl)cc1 (centres undefined)	none (no result: TDP1 inh, G9a inh)
